Assay results from PubChem BioAssay (NCATS).
Records with an inconclusive call do not appear. Entries that show only a call come without a potency. Activity calls are given as the source filed them. Unless noted, the call rests on the fitted dose curve; in most records, active means well fitted curve in the direction sought with a large enough effect; inconclusive means small, poorly fitted or top-dose-only effect, or another doubt; inactive means no such curve, though single readings can be large; an effect the other way counts as inactive or inconclusive.

Key:
[1] = High-throughput drug toxicity screening in the BPDCN cell line Cal-1 (AID 1224825; call rule not given here); details: Cal-1 BPDCN cell viability, qHTS; at 45.8 µM (top of the series) unless noted
In short: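 Percent activity derived from CellTiter-Glo luminescence, scaling DMSO to 100% and 9.2 uM final bortezomib to 0%. BPDCN Cal-1 cells (500/well, RPMI plus 10% FBS) incubated with compounds 48 hours at 37C before reading.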

[2] = qHTS assay for measurement of the activity of small molecule inhibitors on Zika virus induced Caspase-3 activity in human iPSC derived neural progenitor cells (hNPCs) (AID 1224857); further: nearly all actives have a fitted effect of over 65% in size
In short: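 Caspase-3/7 induction by a 6-hour ZIKV infection was quantified with a luminescent Caspase-Glo 3/7 reagent incubated 30 minutes at room temperature. Compounds were preincubated with hNPCs for 1 hour; inhibition was calculated against uninfected and infected control wells.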

[3] = qHTS Screen of the MIPE 4.0 Collection Against Ewings Sarcoma (RDES) (AID 1259252); further: nearly all actives have a fitted effect of over 35% in size; further: potency means the concentration at half of the fitted maximal effect
In short: (§1)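 Cells plated in serum-containing RPMI (5% FBS) and treated with compound dilutions for 48 h. Readout luminescent viability; normalization relied on vehicle (no inhibition) and media-only columns (full inhibition).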

[4] = qHTS Screen of the MIPE 4.0 Collection Against Ewings Sarcoma (TC71) (AID 1259253); further: nearly all actives have a fitted effect of over 40% in size; further: potency means the concentration at half of the fitted maximal effect
In short: as §1

[5] = qHTS Screen of the MIPE 4.0 Collection Against Ewings Sarcoma (EW8) (AID 1259255); further: nearly all actives have a fitted effect of over 35% in size; further: potency means the concentration at half of the fitted maximal effect
In short: as §1

[6] = qHTS Screen of the MIPE 4.0 Collection Against Ewings Sarcoma (TC32) (AID 1259256); further: nearly all actives have a fitted effect of over 45% in size; further: potency means the concentration at half of the fitted maximal effect
In short: as §1

[7] = P-glycoprotein substrates identified in KB-8-5-11 adenocarcinoma cell line, qHTS therapeutic library screen (AID 1346987); further: nearly all actives have a fitted effect of over 65% in size; further: potency means the concentration at half of the fitted maximal effect
In short: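 Luminescence from CellTiter-Glo, read 5 min after addition, quantified survival of KB-8-5-11 (P-gp-overexpressing) cells exposed to compounds for 72 h. AC50 was derived from concentration-response curves.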

[8] = qHTS of pediatric cancer cell lines to identify multiple opportunities for drug repurposing: Primary screen for TC32 cells (AID 1347089); further: nearly all actives have a fitted effect of over 60% in size; further: potency means the concentration at half of the fitted maximal effect
In short: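 Luminescent CellTiter-Glo read-out of metabolically active TC32 cells after 48 h compound exposure. Primary: MIPE 11-point, 0.78 nM–46 µM; NPC 8-point, 0.59 nM–46 µM. Confirmatory: 11-point dilutions.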

[9] = qHTS of pediatric cancer cell lines to identify multiple opportunities for drug repurposing: Primary screen for DAOY cells (AID 1347090); further: nearly all actives have a fitted effect of over 55% in size; further: potency means the concentration at half of the fitted maximal effect
In short: (§2)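 Cell viability, CellTiter-Glo luminescence; 500-1,000 cells/well, 8- or 11-point titration, 48 h compound exposure at 37 degrees C, 5% CO2. Controls: DMSO neutral, bortezomib 2.3 µM final as positive.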

[10] = qHTS of pediatric cancer cell lines to identify multiple opportunities for drug repurposing: Primary screen for SJ-GBM2 cells (AID 1347091); further: potency means the concentration at half of the fitted maximal effect
In short: as §2

[11] = qHTS of pediatric cancer cell lines to identify multiple opportunities for drug repurposing: Primary screen for SK-N-MC cells (AID 1347093); further: potency means the concentration at half of the fitted maximal effect
In short: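 Metabolically active cells were quantified by ATP-dependent luminescence (CellTiter-Glo, 15 min at room temperature) following 48 h treatment. Cells had been plated at 500-1,000 per well and settled for 5 h beforehand.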

[12] = qHTS of pediatric cancer cell lines to identify multiple opportunities for drug repurposing: Primary screen for A673 cells (AID 1347092); further: nearly all actives have a fitted effect of over 45% in size; further: potency means the concentration at half of the fitted maximal effect
In short: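 A673 cells (500-1,000 cells/well in growth media) were pre-incubated 5 h at 37 degrees C, then exposed to compounds for 48 h. Viability was read as CellTiter-Glo luminescence; concentration-response curves came directly from the primary screen.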

[13] = NS1 protein of Zika virus - qHTS assay to identify small molecule inhibitors in human HEK 293 cells (AID 1347053); further: nearly all actives have a fitted effect of over 55% in size; further: potency means the concentration at half of the fitted maximal effect
In short: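 TR-FRET signal from two anti-ZIKV NS1 antibodies quantified NS1 in HEK 293 cells 24 h after MR766 infection at MOI = 0.5; compounds were added 1 h before virus. Uninfected cells and infected cells defined the NS1 normalization range.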

[14] = qHTS of pediatric cancer cell lines to identify multiple opportunities for drug repurposing: Primary screen for BT-37 cells (AID 1347094); further: potency means the concentration at half of the fitted maximal effect
In short: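 Primary screen of approved and investigational compounds on cells in growth media at 37 degrees C, 5% CO2. MIPE set at 11-point and NPC set at 8-point dilutions; viability scored by ATP-based luminescence at 48 hours.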

[15] = P-glycoprotein substrates identified in KB-3-1 adenocarcinoma cell line, qHTS therapeutic library screen (AID 1346986); further: nearly all actives have a fitted effect of over 60% in size
In short: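 Viability read by CellTiter-Glo after 72 h compound exposure in dose-response of KB-3-1 and KB-8-5-11 (P-gp-high) cells. Hits needed AC50 < 10 uM, >50% maximum response and curve class -1.1 to -2.4. Cherry-picks retested ± tariquidar, including pcDNA/MDR-19 HEK-293 pair.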

Compound	viability (% of control) [1] [%]	Potency [2]	Potency [3]	Potency [4]	Potency [5]	Potency [6]	Potency [7]	Potency [8]	Potency [9]	Potency [10]	Potency [11]	Potency [12]	Potency [13]	Potency [14]	Potency [15]
CC(=O)O[C@@]12CO[C@H]1C[C@H](O)[C@@]1(C)C(=O)[C@H](O)C3=C(C)[C@@H](OC(=O)C(O)[C@@H](NC(=O)OC(C)(C)C)c4ccccc4)C[C@@](O)([C@@H](OC(=O)c4ccccc4)[C@@H]21)C3(C)C (some centres not stated)	8.89	inactive	inactive	inactive	inactive	inactive	16.6 nM (active)	0.1 nM (active)	1 nM (active)	23500 nM (active)	1 nM (active)	–	–	–	–
COc1cc(C(=O)NC2CCN(C)CC2)ccc1Nc1ncc2c(n1)N(C1CCCC1)CCC(=O)N2C(C)C	2.49	inactive	2350 nM (active)	2090 nM (active)	2090 nM (active)	2350 nM (active)	–	–	–	2350 nM (active)	1180 nM (active)	2960 nM (active)	–	–	–
C[C@H]1O[C@H](O[C@H]2[C@H](O)[C@@H](O)[C@@H](O[C@H]3[C@H](O)[C@@H](O)C(O)O[C@H]3CO)O[C@H]2CO)[C@H](O)[C@@H](O)[C@H]1N[C@H]1C=C(CO)[C@@H](O)[C@H](O)[C@@H]1O (some centres not stated)	134	inactive	inactive	inactive	inactive	inactive	–	inactive	inactive	4690 nM (active)	33200 nM (active)	187 nM (active)	inactive	1720 nM (active)	–
N#Cc1ccc(COC[C@H]2O[C@@H](n3c(NCc4ccc(Cl)c(Cl)c4)nc4c(N)ncnc43)[C@@H](O)[C@@H]2O)cc1	3.42	inactive	9350 nM (active)	9350 nM (active)	9350 nM (active)	5260 nM (active)	inactive	–	–	–	20900 nM (active)	7430 nM (active)	–	–	–
COc1cccc2c1C(=O)c1c(O)c3c(c(O)c1C2=O)C[C@@](O)(C(=O)CO)C[C@@H]3O[C@H]1C[C@H](N)[C@H](OC2CCCCO2)[C@H](C)O1 (some centres not stated)	1.87	inactive	1180 nM (active)	662 nM (active)	166 nM (active)	3.7 nM (active)	–	3700 nM (active)	–	1180 nM (active)	833 nM (active)	–	2960 nM (active)	1930 nM (active)	–
N#CC(=C(O)c1ccc(Cl)cc1Cl)c1nc2cc(Cl)ccc2c(=O)[nH]1	95.9	inactive	inactive	inactive	inactive	–	inactive	inactive	inactive	inactive	–	–	inactive	inactive	–
CC1(C)[C@H](O[C@H]2O[C@H](C(=O)O)[C@@H](O)[C@H](O)[C@H]2O[C@@H]2O[C@H](C(=O)O)[C@@H](O)[C@H](O)[C@H]2O)CC[C@@]2(C)[C@H]1CC[C@]1(C)[C@H]2C(=O)C=C2[C@H]3C[C@@](C)(C(=O)O)CC[C@]3(C)CC[C@]21C	125	inactive	inactive	inactive	inactive	inactive	inactive	inactive	–	–	inactive	inactive	inactive	inactive	inactive
NC(=O)c1ncn([C@@H]2O[C@H](CO)[C@@H](O)[C@@H]2O)c1N	112	inactive	inactive	inactive	inactive	–	inactive	inactive	–	inactive	–	–	inactive	inactive	–
OC[C@@H](O)[C@@H](O)[C@H](O)[C@@H](O)CO	126	inactive	inactive	inactive	inactive	inactive	–	inactive	inactive	–	–	inactive	–	inactive	inactive
CCOC(=O)N1CCN([N+]([O-])=NOc2ccc([N+](=O)[O-])cc2C#N)CC1	10.9	inactive	2090 nM (active)	2640 nM (active)	2350 nM (active)	2640 nM (active)	–	3700 nM (active)	–	–	10500 nM (active)	–	–	7690 nM (active)	–
